# Reference: PubChem BioAssay
# Several values for one entry are separate records, joined by “and”; a condition that tells them apart may be missing. Equal entries are not always repeated. Inconclusive results are not listed. Activity calls are given as the source filed them.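 How the source made its calls, unless noted: active means normalized viability below 100% at a tested concentration; inactive means the rest.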
# Assays:
# [1] = drug combination growth inhibition, ovarian cancer – cell-based, oncology-focused library, rucaparib conditional, profiling panel (AID 1508598); conditions: patient-derived ovarian cancer cells, CellTiter-Glo viability, 144 h, stronger effect = lower value
# [2] = modulation of C. elegans fzo-1 (AID 1259413; call rule not given here;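 further: fzo-1 mutant C. elegans worms in liquid wells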); conditions: C. elegans fzo-1 modulator screen, mean read-out; stronger effect = higher value
# [3] = EMT-state selective cytotoxicity in co-culture – imaging, PC-3E GFP, TEM4-18 mCherry, primary screen (AID 1345086;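 active means compounds killing one labelled cell type while sparing the other, by normalised counts and ratio limits, not self-fluorescent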;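 on all read-outs here: cells exposed to compound for 72 h before imaging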;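 on red/green cell ratio (normalised): normalised mesenchymal count divided by normalised epithelial count so high means epithelial killing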); conditions: PC-3E GFP / TEM4-18 mCherry co-culture, imaging cell counts, at 1 µM; for red/green cell ratio (normalised): actives lie on both sides, counts scaled to control wells, 1 = unselective
# [4] = viability loss in pontine glioma line – cell-based, SU-DIPG-XIII, MIPE4.0, CellTiter-Glo, qHTS, dose response (AID 1347061; cut-off not given, nearly all actives have AC50 up to about 37 µM;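 further: cells exposed to compound for 48 hours before readout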); conditions: CellTiter-Glo ATP luminescence
# [5] = viability loss in pontine glioma line – cell-based, JHH-DIPG-1, MIPE4.0, CellTiter-Glo, qHTS, dose response (AID 1347062; cut-off not given, nearly all actives have AC50 up to about 27 µM;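 on AC50: cells exposed to compound for two days before readout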); conditions: JHH-DIPG-1 viability, CellTiter-Glo ATP luminescence
# [6] = viability loss in pontine glioma line – cell-based, SU-DIPG-IV, MIPE4.0, CellTiter-Glo, qHTS, dose response (AID 1347063; cut-off not given, nearly all actives have AC50 up to about 30 µM;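 further: compound exposure lasted 48 hours before the viability readout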); conditions: CellTiter-Glo ATP luminescence
# [7] = viability loss in pontine glioma line – cell-based, SU-DIPG-XIII, MIPE5.0, CellTiter-Glo, qHTS, dose response (AID 1347064; cut-off not given, nearly all actives have AC50 up to about 23 µM); conditions: CellTiter-Glo ATP luminescence
# [8] = growth inhibition of DIPG cells – cell-based, MIPE4.0 library, CellTiter-Glo luminescence, qHTS (AID 1347066; cut-off not given, nearly all actives have AC50 up to about 30 µM;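 further: cells exposed to compound for 48 hours before readout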); conditions: SU-DIPG-VI viability, CellTiter-Glo ATP luminescence
# [9] = JHH-DIPG-1 glioma cell viability, MIPE5.0 library, CellTiter-Glo luminescence, qHTS (AID 1347067; cut-off not given, nearly all actives have AC50 up to about 26 µM;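 further: cells exposed to compound for 48 hours before readout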); conditions: JHH-DIPG-1 glioma viability, CellTiter-Glo ATP luminescence
# [10] = growth inhibition of DIPG cells – cell-based, MIPE5.0 library, qHTS (AID 1347068; cut-off not given, nearly all actives have IC50 up to about 30 µM); conditions: SU-DIPG-XXV viability
# [11] = viability loss with induced miR-34 in A549 – imaging, A549 dox-inducible miR-34, nuclei and caspase counts, primary screen (AID 1347080;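 active means compounds whose cell count with miR-34 switched on is under 0.7 times the count with it off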); conditions: A549 miR-34 inducible, Hoechst nuclei count, 48 h
# [12] = MELAS cybrid and Rieske KO viability enhancers – cell-based, MELAS cybrids, Rieske KO mouse fibroblasts, CellTiter-Glo, primary screen (AID 1508586;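 active means mean z-score across replicates of 1.96 or higher in either the MELAS or the Rieske mutant cell line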;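 further: z relative to plate mean and SD of compound and empty wells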); conditions: low glucose
# [13] = viability loss in pontine glioma line – cell-based, SU-DIPG-XVII, MIPE5.0, CellTiter-Glo, qHTS, dose response (AID 1347060; cut-off not given, nearly all actives have AC50 up to about 26 µM); conditions: CellTiter-Glo ATP luminescence
# [14] = viability loss in pontine glioma line – cell-based, SU-DIPG-XXV, MIPE5.0, CellTiter-Glo, qHTS, dose response (AID 1347065; cut-off not given, nearly all actives have AC50 up to about 26 µM;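 further: cells exposed to compound for 48 hours before ATP readout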); conditions: CellTiter-Glo ATP luminescence
# [15] = blockers of cellular phospholipid synthesis – cell-based, LOPAC library, screen 4, primary screen (AID 1347384; call rule not given here); conditions: animal cells, phospholipid biosynthesis inhibition screen; at 10 µM
# [16] = measured here: epithelial PC-3E GFP cell survival
# [17] = measured here: mesenchymal TEM4-18 mCherry cell survival
# [18] = stronger effect = lower value, cell number ratio, induced over uninduced
# [19] = measured here: relative caspase fold change +Dox/-Dox
# [20] = measured here: total cells with miR-34 induction, stronger effect = lower value
# [21] = measured here: total cells without miR-34 induction
# [22] = MELAS cybrid survival, CellTiter-Glo 48 h, stronger effect = higher value
# [23] = Rieske KO mouse fibroblast survival, CellTiter-Glo 72 h
compound,measurement,setting,value
COc1ccccc1OCC(O)CN1CCN(CC(=O)Nc2c(C)cccc2C)CC1 (stereo not drawn),viability,"[1]; at 0.0195 µM, OCI-C5x cells, without rucaparib",107% (inactive)
same,viability,"[1]; at 0.0195 µM, OCI-P5x cells, with rucaparib 20 µM, 100% = cells with rucaparib alone",94.5% (active)
same,viability,"[1]; at 0.0195 µM, OCI-P5x cells, without rucaparib",108% (inactive)
same,viability,"[1]; at 0.0781 µM, OCI-C5x cells, with rucaparib 10 µM, 100% = cells with rucaparib alone",108% (inactive)
same,viability,"[1]; at 0.0781 µM, OCI-C5x cells, without rucaparib",114% (inactive)
same,viability,"[1]; at 0.0781 µM, OCI-P5x cells, with rucaparib 20 µM, 100% = cells with rucaparib alone",101% (inactive)
same,viability,"[1]; at 0.0781 µM, OCI-P5x cells, without rucaparib",106% (inactive)
same,viability,"[1]; at 0.313 µM, OCI-C5x cells, with rucaparib 10 µM, 100% = cells with rucaparib alone",110% (inactive)
same,viability,"[1]; at 0.313 µM, OCI-C5x cells, without rucaparib",118% (inactive)
same,viability,"[1]; at 0.313 µM, OCI-P5x cells, with rucaparib 20 µM, 100% = cells with rucaparib alone",94.5% (active)
same,viability,"[1]; at 0.313 µM, OCI-P5x cells, without rucaparib",107% (inactive)
same,viability,"[1]; at 1.25 µM, OCI-C5x cells, with rucaparib 10 µM, 100% = cells with rucaparib alone",102% (inactive)
same,viability,"[1]; at 1.25 µM, OCI-C5x cells, without rucaparib",121% (inactive)
same,viability,"[1]; at 1.25 µM, OCI-P5x cells, with rucaparib 20 µM, 100% = cells with rucaparib alone",104% (inactive)
same,viability,"[1]; at 1.25 µM, OCI-P5x cells, without rucaparib",92.6% (active)
same,viability,"[1]; at 5 µM, OCI-C5x cells, with rucaparib 10 µM, 100% = cells with rucaparib alone",67.5% (active)
same,viability,"[1]; at 5 µM, OCI-C5x cells, without rucaparib",39.4% (active)
same,viability,"[1]; at 5 µM, OCI-P5x cells, with rucaparib 20 µM, 100% = cells with rucaparib alone",49.6% (active)
same,viability,"[1]; at 5 µM, OCI-P5x cells, without rucaparib",23.6% (active)
CCOC(=O)[C@H](CCc1ccccc1)N[C@@H](C)C(=O)N1[C@H](C(=O)O)C[C@@H]2CCC[C@@H]21,mean signal,[2],226 (inactive)
same,red/green cell ratio (normalised),[3],0.83 (inactive)
same,normalised cell number,[3]; [16],1.1
same,normalised cell number,[3]; [17],0.91
same,AC50,[4],8.33 µM (active)
same,AC50,[5],16.6 µM (active)
same,AC50,[6],5.9 µM (active)
same,outcome,[7],inactive
same,AC50,[8],16.6 µM (active)
same,outcome,[9],inactive
same,outcome,[10],inactive
same,fold change,[11]; [18],0.911 (inactive) and 0.827 (inactive) and 0.868 (inactive)
same,fold change,[11]; [19],1.49 and 3.09 and 1.08
same,cell count,[11]; [20],9860 and 10700 and 9970
same,cell count,[11]; [21],10800 and 13000 and 11500
same,z-score,[12]; [22],-0.258 (inactive) and 0.537
same,z-score,[12]; [23],-0.11 and 2.28
Nc1nc2c(ncn2COC(CO)CO)c(=O)[nH]1,mean signal,[2],268 (inactive)
same,red/green cell ratio (normalised),[3],1.03 (inactive)
same,normalised cell number,[3]; [16],1.04
same,normalised cell number,[3]; [17],1.07
same,outcome,[13],inactive
same,AC50,[5],16.6 µM (active)
same,AC50,[6],20.9 µM (active)
same,outcome,[14],inactive
same,outcome,[8],inactive
same,outcome,[9],inactive
same,outcome,[10],inactive
same,outcome,[15],inactive
CC(C)c1nc(CN(C)C(=O)N[C@H](C(=O)N[C@@H](Cc2ccccc2)C[C@H](O)[C@H](Cc2ccccc2)NC(=O)OCc2cncs2)C(C)C)cs1,mean signal,[2],246 (inactive)
same,red/green cell ratio (normalised),[3],1.06 (inactive)
same,normalised cell number,[3]; [16],1.14
same,normalised cell number,[3]; [17],1.21
same,outcome,[4],inactive
same,outcome,[5],inactive
same,outcome,[8],inactive
same,z-score,[12]; [22],-1.48 (inactive)
same,z-score,[12]; [23],0.534
CC[N+](C)(CC)CCOC(=O)C(O)(c1ccccc1)C1CCCCC1 (stereo not drawn),mean signal,[2],260 (inactive)
same,red/green cell ratio (normalised),[3],0.95 (inactive)
same,normalised cell number,[3]; [16],1.13
same,normalised cell number,[3]; [17],1.07
same,fold change,[11]; [18],0.958 (inactive)
same,fold change,[11]; [19],1.3
same,cell count,[11]; [20],8830
same,cell count,[11]; [21],9210
COC1=C(OC)C(=O)C(CCCCCCCCCCO)=C(C)C1=O,mean signal,[2],254 (inactive)
same,red/green cell ratio (normalised),[3],0.83 (inactive)
same,normalised cell number,[3]; [16],1.18
same,normalised cell number,[3]; [17],0.98
same,outcome,[13],inactive
same,outcome,[14],inactive
same,AC50,[8],23.5 µM (active)
same,outcome,[10],inactive
same,fold change,[11]; [18],0.841 (inactive) and 0.881 (inactive) and 0.889 (inactive)
same,fold change,[11]; [19],1.87 and 0.941 and 1.43
same,cell count,[11]; [20],8540 and 8000 and 9340
same,cell count,[11]; [21],10200 and 9080 and 10500
same,z-score,[12]; [22],-0.358 (inactive) and -0.43 (inactive) and 0.294 (inactive)
same,z-score,[12]; [23],0.303 and 0.0167 and -0.141
O=C1CCc2ccc(OCCCCN3CCN(c4cccc(Cl)c4Cl)CC3)cc2N1,mean signal,[2],231 (inactive)
same,red/green cell ratio (normalised),[3],0.72 (inactive)
same,normalised cell number,[3]; [16],1.31
same,normalised cell number,[3]; [17],0.94
same,outcome,[4],inactive
same,outcome,[5],inactive
same,AC50,[14],13.2 µM (active)
same,z-score,[12]; [22],-0.393 (inactive) and -1.22 (inactive) and -0.905 (inactive)
same,z-score,[12]; [23],0.269 and 1.31 and -0.2
